SW480 rerep = A quantitative high throughput screen for small molecules that induce DNA re-replication in SW480 colon adenocarcinoma cells; SW480 DNA re-replication, Hoechst DNA content imaging, 48 h; Potency, µM (titrated, usually from 46.1 µM), usual class: activators; AID 624297, 2012; 1.8% of 340,000 active; further: nearly all actives have a fitted effect of over 55% in size
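First, 250 cells per well were seeded. Next, compound or vehicle (23 nL) was pinned in, plates sat 48 hr at 37 C. Finally Hoechst was added for 40 min before fluorescence scanning.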
MCF10A rereplic = A quantitative high throughput screen for small molecules that induce DNA re-replication in MCF 10a normal breast cells | MCF 10A DNA re-replication, Hoechst nuclear intensity, 48 h | Potency, µM (titrated, usually from 46.1 µM), actives largely listed as activators | 2.9% of 350,000 active; further: nearly all actives have a fitted effect of over 50% in size
KB-V1 MDR tox = qHTS assay for MDR1-selective chemotherapeutics: Primary screen using the drug-selected MDR subline cells KB-V1; KB-V1 MDR cells viability, CellTiter-Glo, 72 h; Potency, µM (highest dose often 46.1 µM), hits mostly cytotoxic; 3.4% of 400,000 active; AID 1347076, 2019; further: nearly all actives have a fitted effect of over 60% in size
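Potencies derive from concentration-effect curves fitted to normalized luminescence (CellTiter-Glo) of KB-V1 cells treated for 72 h at 37 degrees C in phenol-red-free DMEM containing 10% FBS.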
HT1080NT lethal = qHTS for induction of synthetic lethality in tumor cells producing 2HG: qHTS for the HT-1080-NT fibrosarcoma cell line. HT-1080-NT fibrosarcoma viability, CellTiter-Glo ATP luminescence, 48 h. Potency, µM (doses to about 46.1 µM), most hits filed as cytotoxic. 1.6% of 360,000 active;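 further: NT is the 2HG producing partner of a matched IDH1 knockdown line; nearly all actives have a fitted effect of over 55% in size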
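Fibrosarcoma NT cells, 750 per well in 5% FBS RPMI, were exposed to compound for 48 hours. Viability: CellTiter-Glo luminescence.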
HT1080 IDH1KD tx = qHTS for induction of synthetic lethality in tumor cells producing 2HG: qHTS for the HT-1080-IDH1KD cell line | Potency, µM (top dose mostly 46.1 µM), usual class: cytotoxic | 2% of 360,000 active | HT-1080 IDH1 knockdown viability, ATP luminescence, 48 h | AID 686971, 2013
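In this qHTS, HT-1080 cells depleted of IDH1 are exposed for 48 h at 37 °C to compound titrations. Toxicity is scored from CellTiter-Glo luminescence, with DMSO as full viability and medium alone as none.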
KB-3-1 tox = qHTS assay for MDR1-selective chemotherapeutics: Primary screen using the parental adenocarcinoma cell KB-3-1; KB-3-1 viability, CellTiter-Glo ATP luminescence, 72 h; Potency, µM (titrated, usually from 46.1 µM), most hits filed as cytotoxic; 1.4% of 400,000 active; AID 1347075, 2019; further: nearly all actives have a fitted effect of over 60% in size
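Cells are dispensed, compounds pinned in, plates held at 37 °C for 72 h, then CellTiter-Glo is added and luminescence read after 10 minutes. Cell line: parental KB-3-1 in phenol-red-free DMEM, 10% FBS.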
Of the large screens only hits and unclear results are named; the others gave an inactive call; ! = repeats disagree. Shown are actives, neighbours in structure and some others; about 8% of the full set was active somewhere. The call rests on the fitted dose curve; in most records, active means well fitted curve in the direction sought with a large enough effect; inconclusive means small, poorly fitted or top-dose-only effect, or another doubt; inactive means no such curve, though single readings can be large; an effect the other way counts as inactive or inconclusive.

CCC(NC(=O)c1cccc(Cn2cc([N+](=O)[O-])cn2)c1)c1ccc(C(C)C)cc1 (configuration not stated)	KB-V1 MDR tox 7.3µM, HT1080 IDH1KD tx inconclusive, KB-3-1 tox inconclusive
COc1cccc(CN(C)C(=O)c2cccc(S(=O)(=O)N3CCN(c4ccccc4)CC3)c2)c1	KB-V1 MDR tox inconclusive (no result: SW480 rerep, MCF10A rereplic)
CCCc1cc(C(=O)Nc2ccc(C(=O)c3ccc(C)cc3)cc2)n(C)n1	MCF10A rereplic 18µM, HT1080 IDH1KD tx inconclusive
C[C@H](O)[C@@H]1C(=O)N2CCc3ccc(N4CCOCC4)cc3[C@@H]2C[C@@H]1N(C)C(=O)Nc1ccccc1	none
O=C(CCN1CCN(c2ccccc2F)CC1)Nc1ccc(F)cc1	none
CCN(CC)S(=O)(=O)c1ccc(C(=O)NCCSc2c(-c3ccccc3)[nH]c3ccccc23)cc1	KB-3-1 tox inconclusive (no result: SW480 rerep, MCF10A rereplic, HT1080NT lethal, HT1080 IDH1KD tx)
Cc1nn(-c2ccc3ccccc3c2)c(=O)c2ccccc12	none
CCOc1ccccc1OCC(=O)N/N=C(\C)Cc1ccc(OC)cc1	SW480 rerep 8.2µM, MCF10A rereplic inconclusive, KB-V1 MDR tox inconclusive, HT1080NT lethal inconclusive, HT1080 IDH1KD tx inconclusive, KB-3-1 tox inconclusive
CCN1C(=O)c2ccccc2S(=O)c2ccc(C(=O)N3CCN(c4cccc(C)c4)C(C)C3)cc21 (configuration not stated)	KB-3-1 tox 18µM (no result: SW480 rerep, MCF10A rereplic, HT1080NT lethal, HT1080 IDH1KD tx)
COc1ccc(C(=O)Nc2ccc(N3CCN(C(=O)c4ccccc4)CC3)cc2)cc1[N+](=O)[O-]	KB-V1 MDR tox inconclusive
NCc1csc(Nc2ccc(C(=O)c3ccccc3)cc2)n1	KB-V1 MDR tox inconclusive, HT1080NT lethal inconclusive, HT1080 IDH1KD tx inconclusive, KB-3-1 tox 5.8µM (no result: SW480 rerep, MCF10A rereplic)
N#Cc1cccc(NC(=O)CSc2ccc3c4c(cccc24)C(=O)c2ccccc2-3)c1	SW480 rerep inconclusive, MCF10A rereplic 7.31µM, KB-V1 MDR tox 20.6µM, KB-3-1 tox inconclusive
O=C(CN1C(=O)COc2ccccc21)Nc1ccccc1F	KB-3-1 tox inconclusive
C[C@H](NC(=O)c1ccccc1)C(=O)N1CCN(Cc2ccc3c(c2)OCO3)CC1	MCF10A rereplic inconclusive
CC(C)c1ccc(/C=N/NC(=O)c2cc(-c3cccc([N+](=O)[O-])c3)n[nH]2)cc1	MCF10A rereplic 18µM, HT1080NT lethal inconclusive, HT1080 IDH1KD tx 23µM, KB-3-1 tox inconclusive
Cc1cc(C)nc(Nc2ccccc2F)n1	SW480 rerep 23µM
Cc1cc(F)ccc1NC(=O)c1cccnc1	none
COC(=O)C1CCN(C(=O)Cc2c(OC)ccc3cc(Br)ccc23)CC1	none
COc1cccc(NC(=O)CN(C)C(=O)/C=C/c2cn(Cc3ccccc3)nc2-c2cccnc2)c1	SW480 rerep 15µM, MCF10A rereplic inconclusive
COc1cc(OC)nc(C(NC(=O)C2CCN(Cc3ccc(Oc4ccccc4)cc3)CC2)c2ccccc2C)n1 (configuration not stated)	HT1080NT lethal 16µM, HT1080 IDH1KD tx inconclusive (no result: SW480 rerep, MCF10A rereplic)
CCOC(=O)C[C@@H]1OC[C@H](C(C)C)N1S(=O)(=O)c1ccc(C)cc1	none (no result: SW480 rerep, MCF10A rereplic)
COC(=O)C1=CN(c2ccc(F)cc2)C=C(C(=O)OC)C1c1ccc([N+](=O)[O-])cc1	none
C=CCn1c(SCC(=O)N(C(C)CC)C2CCS(=O)(=O)C2)nc2ccccc2c1=O (configuration not stated)	none
COc1ccc(-c2c(C)nn(-c3ccccc3)c2N)cc1	HT1080 IDH1KD tx inconclusive
O=C(NC(=S)N(CCc1ccccc1)CCc1ccccc1)c1ccco1	SW480 rerep inconclusive, KB-V1 MDR tox 6.5µM, KB-3-1 tox inconclusive
Clc1cccc(-n2ncc3c(NC4CCCCCC4)ncnc32)c1	none (no result: SW480 rerep, MCF10A rereplic, HT1080NT lethal, HT1080 IDH1KD tx)
COc1ccc(NC(=O)N2CCCc3ccccc32)cc1	none
O=C(N/N=C\c1cccc([N+](=O)[O-])c1O)C1COc2ccccc2O1 (configuration not stated)	SW480 rerep inconclusive, HT1080NT lethal inconclusive, HT1080 IDH1KD tx inconclusive
COC(=O)C1(C(O)C(=O)c2ccc(C)cc2C)CCCCC1 (configuration not stated)	MCF10A rereplic inconclusive, KB-V1 MDR tox inconclusive
Cc1ccc(Oc2ccccc2NC(=O)CSCC(=O)Nc2cc(C)on2)cc1	MCF10A rereplic inconclusive, KB-V1 MDR tox 4.61µM, HT1080NT lethal inconclusive, HT1080 IDH1KD tx inconclusive, KB-3-1 tox inconclusive
CCN(CC)c1ccc(N=Cc2ccccc2[N+](=O)[O-])cc1	SW480 rerep 2.6µM, MCF10A rereplic inconclusive, HT1080 IDH1KD tx inconclusive
COc1ccc(C(=O)OCC(=O)NC2CC2)cc1S(=O)(=O)N1CCOCC1	KB-3-1 tox inconclusive
CCN(CC)S(=O)(=O)c1ccc(C(=O)Nc2cc(C)on2)cc1	MCF10A rereplic inconclusive
CCC(C)NC(=O)c1ccc2nc(-c3cccs3)c(-c3cccs3)nc2c1 (configuration not stated)	KB-3-1 tox 10µM (no result: SW480 rerep, MCF10A rereplic, HT1080NT lethal, HT1080 IDH1KD tx)
O=C(N/N=C/c1cc(Br)cc(Cl)c1O)c1ccc2c(c1)OCO2	MCF10A rereplic inconclusive, KB-V1 MDR tox inconclusive, HT1080NT lethal inconclusive, HT1080 IDH1KD tx inconclusive, KB-3-1 tox inconclusive
O=C(Nc1cccc(Cl)c1Cl)C1CC(=O)N(c2ccc(Br)cc2)C1 (configuration not stated)	MCF10A rereplic 5.8µM, HT1080NT lethal inconclusive, HT1080 IDH1KD tx inconclusive
CCCCC1C(=O)NN(c2ccccc2)C1=O (configuration not stated)	HT1080NT lethal 1.8µM, HT1080 IDH1KD tx 4.6µM, KB-3-1 tox inconclusive
COc1cc(CN2CCN(c3cccc(C)c3C)CC2)cc(OC)c1O	KB-V1 MDR tox 18µM
Nc1ccc(C(=O)Nc2ccc3cc(S(=O)(=O)O)ccc3c2)cc1	KB-V1 MDR tox inconclusive
Cc1ccc(SCc2nc(-c3ccncc3)no2)cc1	SW480 rerep inconclusive, MCF10A rereplic 16µM
COc1cc(C2CC(c3cccnc3)=NN2c2ccc(F)cc2)cc(OC)c1OC (configuration not stated)	SW480 rerep 8.2µM, MCF10A rereplic inconclusive
Cc1ccc(S(=O)(=O)NC(CC(C)C)C(=O)N2CCC(C)CC2)cc1 (configuration not stated)	SW480 rerep inconclusive
CC(OC(=O)c1c2c(nc3ccccc13)/C(=C\c1ccc3c(c1)OCO3)CCC2)C(=O)Nc1ccc(S(N)(=O)=O)cc1 (configuration not stated)	SW480 rerep 20.6µM, MCF10A rereplic 3.26µM, HT1080 IDH1KD tx inconclusive
CC1(c2nnc(-c3ccccc3)o2)CC(c2ccc(F)cc2)=NO1 (configuration not stated)	none
COc1cc(C(=O)NC2CCN(CC(=O)NC3CCCCC3C)CC2)cc(OC)c1OC (configuration not stated)	none
